Screening data from PubChem BioAssay.
Ub-GFP proteasome = ubiquitin-GFP accumulation via proteasome inhibition. 67,000 tested, under 10 active. Potency, µM (highest dose often 45.9 µM), for the others: top-dose activation (GFP accumulation), actives largely listed as activators. Ubiquitin-GFP reporter cells, proteasome inhibition, GFP fluorescence; response scale: untreated = 0%, 10 µM MG-132 = 100%; active = well fitted activation curve with a large enough effect, not every such curve was filed as active; inconclusive = small, poorly fitted or top-dose-only effect, or another doubt; inactive = no such curve, though single readings can be large or run the other way; also: potency is read from the fitted curve at half-maximal effect
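Proteasome block read as GFP accumulation: ubiquitin(G76V)-GFP U2OS cells exposed to compound (2.9 nM–46 uM) for 4 hr at 37 C. Normalization used untreated cells as 0% and 10 uM MG-132 as 100%; concentration-response curves fitted.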
GFP derepression = derepresses silenced GFP locus in mouse C127i cells; mouse C127i GFP locus derepression, cytometry, 30 h; Potency, µM (top dose mostly 46.1 µM), inactives show at the top dose GFP derepression (activation); actives 0.09% (n = 68,000); AID 597; also: % of control where 0% means no effect
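Read-out is the number of GFP-positive cells, scored as fluorescent objects 20 to 120 um wide, reflecting derepression of a silenced CMV-GFP reporter in murine C127i cells after 30 h compound exposure at 37 C.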
HBB splice mod = modulators of hemoglobin beta chain splicing; HBB splicing reporter cell assay, activation; EGFP reporter with mutant IVS2-654 intron; response scale: normalised to 500 nM splice-correcting PNA; Potency, µM (doses to about 46.1 µM), inactives show at the highest dose activation, actives largely listed as activators; actives 0.06% (n = 65,000); AID 925; also: potency is read from the fitted curve at half-maximal effect; 0% is about no effect
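Compounds were applied for 2 days to HeLa EGFP-654 cells, 500/well in Optimem with 2% FCS. The reporter's EGFP is disrupted by mis-splicing of beta-globin intron IVS2-654. Readout: summed well GFP fluorescence from 488 nm laser scanning; reference was 500 nM antisense […] 654 PNA.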
USP2a inh = blocks human ubiquitin-specific protease USP2a | O75604 | USP2a enzymatic assay, qHTS inhibition | Potency, µM (series often up to 38.3 µM), without a hit: at the top dose activity change, negative = inhibition, most hits filed as inhibitors | actives 0.1% (n = 60,000) | AID 927; also: potency is read from the fitted curve at half-maximal effect; nearly all actives have a fitted effect of over 60% in size
Target sequence (O75604 whole entry, looked up): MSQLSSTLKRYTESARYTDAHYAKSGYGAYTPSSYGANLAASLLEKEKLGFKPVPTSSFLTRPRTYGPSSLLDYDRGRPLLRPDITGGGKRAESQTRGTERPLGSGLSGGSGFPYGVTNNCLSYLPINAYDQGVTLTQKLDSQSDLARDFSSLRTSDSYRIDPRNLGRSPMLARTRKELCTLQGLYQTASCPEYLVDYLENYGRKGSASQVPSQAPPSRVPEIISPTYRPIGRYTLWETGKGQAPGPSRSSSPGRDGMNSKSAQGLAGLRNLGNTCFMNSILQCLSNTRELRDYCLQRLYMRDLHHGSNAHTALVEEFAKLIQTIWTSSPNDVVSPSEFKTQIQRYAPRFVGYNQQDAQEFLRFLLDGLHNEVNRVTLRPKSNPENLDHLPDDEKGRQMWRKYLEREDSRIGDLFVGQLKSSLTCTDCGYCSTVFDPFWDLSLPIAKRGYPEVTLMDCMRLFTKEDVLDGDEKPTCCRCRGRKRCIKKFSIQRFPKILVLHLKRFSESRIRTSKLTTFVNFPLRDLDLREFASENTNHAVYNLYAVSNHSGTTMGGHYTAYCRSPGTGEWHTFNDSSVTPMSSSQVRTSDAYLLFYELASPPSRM
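20 nM USP2 core + cpd, 30 min RT; add 20 nM Ub-PLA2/20 uM NBD C6-HPC; read Ex460/Em535 at 0 h and 2.5 h. Normalized to NEM; qHTS curve fit/classification.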
Hsp90 Hop PPI = changes Hsp90-Hop TPR2A binding signal, up or down; actives 0.44% (n = 71,000); AID 595; AlphaScreen TPR2A-His6 binding biotin-Hsp90 C-terminal peptide; Potency, µM (highest dose often 57 µM), without a hit: at the highest dose activity change, negative = inhibition; active = well fitted curve in either direction with a large enough effect; inconclusive = small, poorly fitted or top-dose-only effect, or another doubt; also: potency is read from the fitted curve at half-maximal effect; % is scaled to controls: 0 for no effect and ±100 for the full control effect
* marks the source's active call; other numbers are inactive results; ? = inconclusive; . = no result given; ! = not confirmed by another sample; [ ] = another dose, or the depositor's remark. The list is not random: actives were taken first. Their share in the collection is about 0.44%. Unless noted, calls follow the shape of the dose curve; as a rule, active = well fitted curve in the direction sought with a large enough effect; inconclusive = small, poorly fitted or top-dose-only effect, or another doubt; inactive = no such curve, though single readings can be large; an effect the other way counts as inactive or inconclusive.

SMILES	Ub-GFP proteasome	GFP derepression	HBB splice mod	USP2a inh	Hsp90 Hop PPI
Nc1c(S(=O)(=O)O)cc(Nc2ccc(Nc3nc(Cl)nc(Nc4ccc(S(=O)(=O)O)cc4)n3)c(S(=O)(=O)O)c2)c2c1C(=O)c1ccccc1C2=O	-2.6%	-1.1%	1.0%	7.94µM*	?
CCCc1ccc(Oc2cn[nH]c2-c2ccc(O)c(C)c2O)cc1	1.1%	4.2%	-0.7%	?	-7.3%
CCOC(=O)C1CCN(c2nc3cc(OC)ccc3cc2C#N)CC1	1.0%	2.4%	.	-5.5%	25.1µM*
O=C(CC(c1ccco1)S(=O)(=O)c1ccccc1)c1ccc(F)cc1 (stereo unspecified)	.	3.16µM*	.	.	.
CCCCOn1c(C)c(C(=O)OCC)c2c3nonc3ccc21	-3.8%	3.6%	0.8%	?	31.6µM*
O=C1C(=O)c2ccccc2C(O)=C1C(CCc1ccccc1)C1=C(O)c2ccccc2C(=O)C1=O	-4.6%[9.17 µM]	9.2%[9.22 µM]	3.2%[9.22 µM]	.	-19.5%[11 µM]
O=C(O)c1cc2c(cc1S(=O)(=O)O)[C@H]1[C@@H]([C@H]3[C@H]2[C@@]2(Cl)C(Cl)=C(Cl)[C@]3(Cl)C2(Cl)Cl)[C@]2(Cl)C(Cl)=C(Cl)[C@@]1(Cl)C2(Cl)Cl	-3.8%[9.17 µM]	-2.4%[9.22 µM]	-1.6%[9.22 µM]	.	-2.8%[11 µM]
CO[C@@H]1/C=C\O[C@]2(C)Oc3c(C)c(O)c4c(O)c(c(/C=N\N5CCN(C)CC5)c(O)c4c3C2=O)NC(=O)/C(C)=C\C=C/[C@H](C)[C@H](O)[C@H](C)[C@H](O)[C@H](C)[C@H](OC(C)=O)[C@@H]1C	-3.9%	-2.5%[9.22 µM]	.	.	-15.6%
COc1ccc(C(=O)Nc2nc(-c3cccs3)cs2)cc1	-1.0%	2.2%	-0.3%	-2.6%	1.5%
C[C@@H]1O[C@@H](OC[C@@H]2O[C@@H](Oc3c(-c4ccc(O)c(O)c4)oc4cc(O)cc(O)c4c3=O)[C@H](O)[C@H](O)[C@@H]2O)[C@H](O)[C@H](O)[C@@H]1O	2.9%	-4.6%[9.22 µM]	.	.	1.1%
O=C(CC(=O)Nc1ccccn1)Nc1ccccn1	2.3%	1.2%	.	1.1%	-2.7%
CCCc1ccc(Oc2c(-c3ccc(O)c(C)c3O)n[nH]c2C)cc1	-6.2%	4.4%	1.2%	15.8µM*	-12.7%
CC(=O)Nc1cc(CN2CCCCC2)c(O)c2ncccc12	1.3%[9.17 µM]	0.1%[9.22 µM]	0.2%[9.22 µM]	.	3.98µM*
Oc1ccc(CN2CCCc3ccccc32)c2cccnc12	-3.1%	4.1%	-0.3%	51.8%	3.16µM*
CC(C)C[C@@H](CC(=O)N[C@@H](CCC(=O)O)CC(=O)O)NC(=O)[C@@H]1CNCC[C@H]1NC(=O)C[C@@H](NC(=O)C[C@H](Cc1c[nH]c2ccccc12)NC(=O)[C@@H]1CNCC[C@H]1N)C(C)C	.	.	1.6%	.	-7.9%
NC(=O)c1ncn([C@@H]2O[C@@H](CO)[C@@H](O)[C@H]2O)n1	-3.3%	-1.1%	0.5%	.	0.5%
Cc1ccc2ccc3cccc4ccc1c2c34	.	.	0.3%	.	39.8µM*
Nc1ccc(N)c(Cl)c1	.	.	-1.4%	.	-22.2%
O=C1NC(c2ccccn2)Nc2sc3c(c21)CCC3 (stereo unspecified)	3.4%	-2.4%	-0.2%	15.9%	31.6µM*
COc1ccc2nc(N3CCC(C)CC3)c(C#N)cc2c1	7.2%	5.8%	-0.2%[57.5 µM]	.	25.1µM*
Cc1cc(N2CCC(C)CC2)n2ncc(-c3ccccc3)c2n1	-0.3%	0.5%	-0.1%[1.84 µM]	-6.0%	?
Cc1cc(C)n(-c2nc(NC(C)C)nc(NC(C)C)n2)n1	-2.8%	6.31µM*	.	2.5%	-9.6%
COc1ccc([C@@H]2OC[C@]3(COC(C)=O)[C@H](C)C=C(C)[C@@H]2[C@H]3C)cc1	-1.0%	0.0%[9.22 µM]	.	.	?
CC1CCCCN1c1nc(-c2ccncc2)nc2ccccc12 (stereo unspecified)	1.6%	2.6%	2.3%[1.84 µM]	10µM*	5.0%
COc1cccc2c1C(=O)c1c(O)c3c(c(O)c1C2=O)C[C@](O)(C(C)=O)C[C@H]3O[C@@H]1C[C@H](N)[C@H](O)[C@H](C)O1	1.1%[20.5 µM]	-0.7%[20.6 µM]	-1.0%[20.6 µM]	48.9%[17.1 µM]	?
SMILES	Ub-GFP proteasome	GFP derepression	HBB splice mod	USP2a inh	Hsp90 Hop PPI
CCCCC(CC)CNCC(CC)CCCC (stereo unspecified)	.	.	-0.5%	.	-0.4%
Cc1csc(NC(=O)c2sc3nc(-c4cccs4)ccc3c2N)n1	0.0%	17.6%	15.8µM*	41.3%	?
CCNc1nc(NCC)nc(-n2nc(C)cc2C)n1	9.4%	?	0.1%	.	-12.3%
CCOC(=O)Cc1c(C)c2ccc(N(CC)CC)cc2oc1=O	0.0%	-2.4%	.	-12.5%	25.1µM*
COc1cccc(-c2cc3nc(-c4ccccc4)cc(N4CCC5(CC4)OCCO5)n3n2)c1	4.8%	0.0%	-0.2%[57.5 µM]	0.7%	20µM*
Cc1cc(N2CCCCC2)n2ncc(-c3ccc(Cl)cc3)c2n1	0.9%	0.0%	2.6%[57.5 µM]	-6.8%	25.1µM*
